Reference: PubChem BioAssay (EPA / NIEHS)
Values joined by “and” are separate entries in the source; they are usually repeats but may differ in a detail not shown here. Equal values may be shown once. A structure can be active in one record and inactive in another. Active and inactive are the calls of the source. Rule for the calls: active = hit-call score of the fitted dose curve at least 0.9, where 1 is the maximum; inactive = score below 0.9.

read-out: Interleukin-1 alpha (IL1a), IL1A (gene 3552); experiment: BSK_LPS_IL1a: BioMAP Diversity Plus: LPS Assay for Interleukin-1 alpha (IL1a) Biomarker Activity (AID 2283080); conditions: primary human HUVEC with PBMC; actives raise or lower the signal
Experimental: BSK_LPS is a cell-based, multiplexed-readout assay that uses umbilical vein endothelium and peripheral blood mononuclear cells, a human vascular primary cell co-culture, with measurements taken at 24 hours after chemical dosing in a 96-well plate.BSK_LPS_IL1a is an assay component measured in the BSK_LPS assay. It measures IL-a antibody related to regulation of gene expression using ELISA technology.Data from the assay component BSK_LPS_IL1a was analyzed into 1 assay endpoint. This assay endpoint, BSK_LPS_IL1a, was analyzed with bidirectional fitting relative to DMSO as the negative control and baseline of activity. Using a type of binding reporter, gain or loss-of-signal activity can be used to understand changes in the signaling as they relate to the gene IL1A. Furthermore, this assay endpoint can be referred to as a primary readout, because this assay has produced multiple assay endpoints where this one serves a signaling function. To generalize the intended target to other relatable targets, this assay endpoint is annotated to the cytokine intended target family, where the subfamily is interleukins.
The levels of cell surface (or secreted, indicated by the prefix "s") biomarker endpoints were measured by ELISA. Overt cytotoxicity to cells in confluent adherent cultures (all systems other than the BT system) was assessed by measuring total protein levels using sulforhodamine B (SRB) staining in parallel cultures at the time of biomarker measurements, indicated as SRB endpoints. For proliferation assays for adherent cell types, individual cell types are cultured at sub-confluence and relative cell numbers quantified by SRB staining at time points optimized for each system (48 h: 3C and CASM3C systems; 72 h: BT and HDF3CGF systems; 96 h: SAg system). SRB was performed by staining cells with 0.1% SRB after fixation with 10% TCA and reading wells at 560 nm.Viability and proliferation of PBMC (T cells) was quantified by Alamar Blue reduction for the SAg and BT systems. For PBMC viability (referred to as PBMC Cytotoxicity within the assay endpoint names), cells were plated (75,000/well in a 96-well plate) and then chemical samples added for 1 h before addition of activators, SEB and TSST-1 (20 ng/mL final concentration each). Cells were incubated for 90 h. Then, Alamar Blue (20 uL/well) (Invitrogen, Cat DAL1100) was added for 6 h, and the plates were read with a fluorescence microplate reader at 546/580 nm (excitation/emission). For PBMC proliferation, cells were plated and activated as above but incubated for only 16 h prior to addition of Alamar Blue. Plates were read after 6 h.

Row | SMILES | outcome | AC50
1 | CC(C)(C)C(O)C(Oc1ccc(-c2ccccc2)cc1)n1cncn1 (stereo not given) | inactive | 
2 | CNC(=O)Oc1cc(C)c(SC)c(C)c1 | inactive | 
3 | C=CC(=O)OCC(CC)CCCC (stereo not given) | inactive | 
4 | CCCC[N+](CCCC)(CCCC)CCCC | inactive | 
5 | COc1ccc(CO)cc1 | inactive | 
6 | O=[N+]([O-])O | inactive | 
7 | O=S(=O)(c1ccccc1)c1ccccc1 | inactive | 
8 | CCCOC(=O)c1ccccc1C(=O)OCCC | inactive | 
9 | Oc1ccc(C2(c3ccc(O)cc3)c3ccccc3-c3ccccc32)cc1 | inactive | 32.7 µM (active)
10 | CC(C)CCCCCCCOP(=O)(Oc1ccccc1)Oc1ccccc1 |  | 27.3 µM (active)
11 | Clc1ccc(-c2ccccc2)cc1 | inactive | 
12 | c1ccc(Nc2ccc3ccccc3c2)cc1 | inactive | 
13 | O=C1C=CC(=O)C=C1 | inactive | 30.6 µM (active)
14 | O=c1[nH]c(Cl)c(Cl)cc1Cl | inactive | 
15 | CC(C)COP(=O)(OCC(C)C)OCC(C)C | inactive | 
16 | CC(C)(C)C(=O)CCl |  | 33.9 µM (active)
17 | COCC(=O)N(c1c(C)cccc1C)N1CCOC1=O | inactive | 
18 | O=C(O)CCCc1ccc(N(CCCl)CCCl)cc1 |  | 34.8 µM (active) and 20 µM (active)
19 | Oc1cc(Cl)ccc1Cl | inactive | 

Row | SMILES | outcome | AC50
20 | O=c1c2ccccc2c(=O)c2c1cc(Cl)c1[nH]c3c([nH]c12)c(Cl)cc1c(=O)c2ccccc2c(=O)c13 | inactive | 
21 | O=[N+]([O-])c1ccc(Cl)cc1 | inactive | 
22 | CC(C)CCCCCCCOC(=O)c1ccccc1C(=O)OCCCCCCCC(C)C | inactive | 
23 | CCC(C)c1cc([N+](=O)[O-])cc([N+](=O)[O-])c1OC(=O)C=C(C)C (stereo not given) |  | 20 µM (active)
24 | O=P1(NCCCl)OCCCN1CCCl (stereo not given) | inactive | 
25 | O=[N+]([O-])C=Cc1ccccc1 |  | 8.05 µM (active)
26 | O=C1C(Cl)=C(Cl)C(=O)C(Cl)=C1Cl |  | 14 µM (active)
27 | CC1(C)[C@H](C(=O)O[C@H](C#N)c2cccc(Oc3ccccc3)c2)[C@@H]1C=C(Br)Br | inactive | 
28 | O=C(CCl)c1ccccc1 |  | 3.72 µM (active)
29 | CC(C)(c1cc(Cl)c(O)c(Cl)c1)c1cc(Cl)c(O)c(Cl)c1 |  | 31.5 µM (active)
30 | Cc1ccc(OP(=O)(Oc2ccc(C)cc2)Oc2ccc(C)cc2)cc1 (tested in a mixture with another compound) |  | 4.74 µM (active)
31 | CCc1cc(C)cc(CC)c1-c1c(OC(=O)C(C)(C)C)n2n(c1=O)CCOCC2 | inactive | 
32 | N#CCCCCC#N | inactive | 
33 | COC(C)(C)CCC[C@H](C)C/C=C/C(C)=C/C(=O)OC(C)C |  | 36.4 µM (active)
34 | Nc1ccc(-c2ccc(N)c(N)c2)cc1N | inactive | 
35 | C=CCN(CC=C)C(=O)C(Cl)Cl | inactive | 
36 | CC(=O)/C=C/c1ccccc1 |  | 20 µM (active)
37 | CCCCCCCCCCCC#N |  | 32.4 µM (active)
38 | [Cd+2].[Cl-].[Cl-] | inactive | 
